The full list was thinned out, with hits kept by preference.
DENV2 CPE rescue: protects cells from dengue virus 2 cytopathic effect; CPE inhibition, % at 9.99 µM; AID 651640; 1.7% of 350,000 active; DENV2-infected cells, cytopathic effect rescue, plate reader; in the data active = CPE inhibition above about 20%, passing the limit was not always enough; tested in BHK-21 cells
PglD DTNB: inhibitors of Campylobacter jejuni PglD acetyltransferase. purified PglD enzyme, DTNB colorimetric CoA detection. inhibition, % at 12.5 µM. 0.098% of 360,000 active. AID 602405; in the data active = inhibition above about 16%, passing the limit was not always enough
Rtt109 HAT inh: blocks Candida albicans Rtt109/Vps75 acetyltransferase activity | 0.16% of 330,000 active | Q5AAJ8 | inhibition, % at 34.9 µM | AID 540336 | purified Rtt109/Vps75, ThioGlo CoA-SH fluorescence, 4 h;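 active = inhibition of at least 50% in every replicate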
Target sequence (Q5AAJ8 whole entry, looked up): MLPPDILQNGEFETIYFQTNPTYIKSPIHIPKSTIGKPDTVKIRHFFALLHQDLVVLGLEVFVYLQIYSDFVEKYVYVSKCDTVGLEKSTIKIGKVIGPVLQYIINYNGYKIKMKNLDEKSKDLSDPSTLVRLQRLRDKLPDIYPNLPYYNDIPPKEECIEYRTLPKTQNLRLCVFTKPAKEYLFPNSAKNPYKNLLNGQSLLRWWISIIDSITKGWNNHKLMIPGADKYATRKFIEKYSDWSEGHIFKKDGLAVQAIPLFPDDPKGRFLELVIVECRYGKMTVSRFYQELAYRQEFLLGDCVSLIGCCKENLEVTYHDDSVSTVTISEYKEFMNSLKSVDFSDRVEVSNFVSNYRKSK
Glyco luc inh: N-linked glycosylation inhibition; 0.23% of 360,000 active; reporter increase, % at 12.5 µM; D54 ERlucT glycosylation luciferase reporter, 24 h; percent of 100 nM tunicamycin response;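 active = mean luciferase reporter signal, scaled so untreated is 0 and the glycosylation-blocking control 100, at or above a set limit in every replicate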;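 also: luciferase carries N-glycosylation sites so blocking glycosylation raises the light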
Numbers stand for hits; 0 = inactive; ? = inconclusive; - = no result given.

SMILES	DENV2 CPE rescue	PglD DTNB	Rtt109 HAT inh	Glyco luc inh
CC(=O)N1CC(=O)N2[C@H](CO)[C@@H](c3ccc(-c4ccc(C#N)cc4)cc3)[C@H]2C1	0	-	-	-
COc1cc(CCCN2CCNC[C@@H]2c2ccccc2)cc(OC)c1OC	70	0	0	0
CN1C(=O)c2cc(NC(=O)Cc3cccs3)ccc2OC[C@@H]2O[C@H](CC(=O)NCC3CCCCC3)CC[C@H]21	132.2	0	-	-
CCN(CC)CCNc1nc2cc(OC)c(OC)cc2c2nc(-c3ccccc3)nn12	-	0	?	71
O=C(C[C@@H]1CC[C@H]2[C@@H](COC[C@@H](O)CN2Cc2cccc(C(F)(F)F)c2)O1)NCCc1ccccc1	26	0	-	-
C[C@H](CO)N1C[C@H](C)[C@@H](CN(C)S(=O)(=O)c2ccc(Cl)cc2)Oc2ccc(NC(=O)Cn3cnnn3)cc2CC1=O	0	0	-	-
C[C@H](CO)N1C[C@H](C)[C@@H](CN(C)C(=O)c2cccc(F)c2)Oc2ncc(-c3ccncc3)cc2C1=O	0	0	-	-
OCC1OCOC2C(CO)OCOC12 (stereo not drawn)	123	0	0	0
CC(NC(=O)c1cccc(S(=O)(=O)N2CCN(Cc3ccccc3)CC2)c1)c1ccccc1Cl (stereo not drawn)	0	0	0	0
C[C@@H]1CN([C@@H](C)CO)C(=O)c2cc(C3=CCCC3)cnc2O[C@H]1CN(C)C(=O)Nc1ccccc1	0	-	-	-
CCC(=O)N1[C@H](CO)[C@H](c2ccc(-c3cccnc3)cc2)[C@@H]1CN(C)C(C)=O	0	0	-	-
Cc1ccc(S(=O)(=O)NCC[C@H]2CC[C@@H](NC(=O)Nc3ccccc3F)[C@H](CO)O2)cc1	20.4	0	-	-
C[C@@H]1CCCCO[C@@H](CN(C)C(=O)CCC(F)(F)F)[C@@H](C)CN([C@H](C)CO)C(=O)c2cc(NC(=O)Nc3ccc4c(c3)OCO4)ccc2O1	42	0	-	-
CC(C)C[C@@H](COc1ccccc1)N1CCN(Cc2ccccc2)CCC1=O	28	-	0	-
N#C[C@H]1[C@@H](c2ccccc2C2=CCCC2)[C@@H](CO)N1C(=O)c1cccc(F)c1	71	-	-	-
CCCNC(=O)N1CCC2(CC1)CN(C(=O)CC1CC1)[C@@H](CO)c1[nH]c3cc(OC)ccc3c12	0	-	-	-
NC(c1csc(Nc2ccc(C(=O)NCCO)cc2)n1)C1CCCCC1 (stereo not drawn)	22	0	-	0
C[C@H]1CN([C@@H](C)CO)C(=O)Cc2cc(NC(=O)Nc3ccc(F)cc3)ccc2O[C@@H]1CN(C)C(=O)Nc1ccc(C(F)(F)F)cc1	0	0	-	-
C[C@@H]1CN([C@H](C)CO)C(=O)c2cccc(NC(=O)c3ccc(-c4nccs4)cc3)c2O[C@@H]1CN(C)C(=O)Nc1ccc2c(c1)OCO2	0	0	-	-
COc1ccc(N2C(S)=C(C#N)C(=O)NC2c2ccc(OC)c(OC)c2)cc1 (stereo not drawn)	0	-	110	0
CCOC(=O)[C@]12CCCC=C1N(Cc1cccc3ccccc13)C(=O)[C@H](CC(=O)N1CCSCC1)C2	0	-	-	-
CO[C@H]1CN(C)C(=O)c2ccc(NC(=O)Nc3cccc(F)c3)cc2OC[C@H](C)N(C(=O)Nc2c(C)noc2C)C[C@H]1C	0	0	-	-
C[C@@H]1CN([C@H](C)CO)C(=O)c2cc(NC(=O)Nc3ccc4c(c3)OCO4)ccc2O[C@@H](C)CCCCO[C@@H]1CN(C)C(=O)CCC(F)(F)F	0	0	-	-
C[C@@H]1CN([C@H](C)CO)C(=O)c2cc(/C=C/c3ccccc3)cnc2O[C@@H]1CN(C)S(C)(=O)=O	0	0	-	-
COc1cc(CCC(=O)Nc2nnc(C)s2)cc(OC)c1OC	0	0	0	33
Cc1ccc(-c2nc(NCCCO)c3ccccc3n2)cc1	31	0	0	0
CCOC(=O)c1ccc(S(=O)(=O)N2CCC(N3CCCCC3)CC2)cc1	32	0	0	0
COc1ccccc1NC(=O)CSC(N)=O	-	-	135	0
CC(C)c1cn(CC[C@H]2CC[C@H](NC(=O)C3CCC3)[C@@H](CO)O2)nn1	0	0	-	-
COc1ccc2c3c([nH]c2c1)[C@H](CO)N(C(=O)c1ccccn1)CC31CN(C(=O)C2CC2)C1	0	-	-	-
